D2 antagonist: HTS Assay for Allosteric Antagonists of the Human D2 Dopamine Receptor: Primary Screen for Antagonists; D(2) dopamine receptor (Homo sapiens), P14416; HEK293 TREx D2 cells, calcium flux, dopamine EC80; inhibition, % at 10 µM; actives 2% (n = 340,000); in the data active = inhibition above about 30%; inactive = below that, where a call was filed
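Read-out: kinetic calcium fluorescence (1 cycle/s) in inducible HEK293 T-REx D2 cells after an EC80 dopamine addition that followed 180 s compound preincubation. Loss of the dopamine response indicates antagonism.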
D2 ag-1: Beta-Arrestin HTS for Positive Allosteric Modulators of the Human D2 Dopamine Receptor: Agonists; DiscoveRx PathHunter D2 beta-arrestin, luminescence, 90 min; 100% = 57 uM dopamine signal; actives 0.084% (n = 360,000); activation, % (concentration not given with the values); D(2) dopamine receptor (Homo sapiens), P14416; AID 624465, 2012; in the data active = activation above about 40%; inconclusive = between about 15% and that limit
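DiscoveRx PathHunter D2 beta-arrestin cells (2,100/well) attached overnight, then compound-stimulated 90 min at 37 C in HBSS/10 mM HEPES/0.1% Tween-20 buffer; beta-galactosidase complementation read by luminescence after 1 h at ambient temperature. Dopamine 57 uM final (EC100) as control.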
D2 ag-2: HTS Assay for Allosteric Agonists of the Human D2 Dopamine Receptor: Primary Screen for Agonists; HEK293 T-REx D2 cells, calcium flux agonist mode; activation, % at 2 µM; actives 0.53% (n = 340,000); AID 485358, 2010;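 active = activation over 3 SD above normal in the single-dose calcium agonist read, cut at about 30% in these data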
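Calcium-flux readout, 1 cycle/sec over 180 s following compound pin transfer, in inducible HEK293 Trex D2 cells (force-coupled); dopamine controls included. Positive calcium responses during this window marked compounds as potential agonists.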
D2 PAM-1: HTS Assay for Positive Allosteric Modulators of the Human D2 Dopamine Receptor: Primary Screen for Potentiators; AID 485347, 2010; actives 0.34% (n = 340,000); HEK293 T-REx D2, calcium flux, EC20 dopamine potentiation; D(2) dopamine receptor (Homo sapiens), P14416; potentiation, % at 10 µM;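 active = potentiation over 3 SD above the plate norm, cut at about 30% in these data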
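Primary screen. Calcium kinetics in induced HEK293 T-REx D2 cells: compound pre-addition 180 s, EC20 dopamine, 180 s more.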
D2 PAM-2: Beta-Arrestin HTS for Positive Allosteric Modulators of the Human D2 Dopamine Receptor: Potentiators. D(2) dopamine receptor (Homo sapiens), P14416. DiscoveRx D2 beta-arrestin cells, luminescence, 90 min; 100% = 57 uM dopamine signal. potentiation, % (no concentration beside the values). actives 0.23% (n = 360,000). AID 624464, 2012; in the data active = potentiation above about 50%; inconclusive = mostly about 30% to 49%
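PathHunter beta-arrestin assay in DiscoveRx D2 cells. Compounds were added with an EC20 of dopamine (50 nM final) for 90 min at 37 deg C. Luminescence was read 1 h after detection reagent, with 57 uM dopamine as the EC100 control.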
B2AR arrestin: qHTS assay of beta-arrestin-biased ligands of beta2-adrenergic receptor; beta-arrestin recruitment to beta2AR, cell-based reporter; Potency, µM (titrated, usually from 46.1 µM), hits mostly activators; actives 0.02% (n = 330,000); active = well fitted activation curve with a large enough effect; inconclusive = small, poorly fitted or top-dose-only effect; also: nearly all actives have a fitted effect of over 65% in size
Target sequence (P07550 whole entry, looked up): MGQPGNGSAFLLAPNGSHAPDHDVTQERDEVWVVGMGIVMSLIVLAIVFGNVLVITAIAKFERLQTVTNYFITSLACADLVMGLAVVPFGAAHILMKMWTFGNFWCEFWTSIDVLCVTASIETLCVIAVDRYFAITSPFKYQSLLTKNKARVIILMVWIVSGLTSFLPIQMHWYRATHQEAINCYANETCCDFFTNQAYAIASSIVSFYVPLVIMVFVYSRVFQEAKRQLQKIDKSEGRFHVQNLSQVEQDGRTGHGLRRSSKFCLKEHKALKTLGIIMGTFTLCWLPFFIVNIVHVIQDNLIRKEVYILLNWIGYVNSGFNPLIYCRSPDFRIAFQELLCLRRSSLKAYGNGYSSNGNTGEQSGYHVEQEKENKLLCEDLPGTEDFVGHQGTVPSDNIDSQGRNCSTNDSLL
A number is an active result; 0 = inactive; ? = inconclusive; - = no result given. Sampled rows, rich in hits. Any-hit rate of the full collection: about 2.4%.

SMILES | D2 antagonist | D2 ag-1 | D2 ag-2 | D2 PAM-1 | D2 PAM-2 | B2AR arrestin
N#Cc1cc2ccc(N3CCOCC3)cc2cc1C#N | 0 | 0 | 0 | 0 | 69 | 0
COc1cccc(CNS(=O)(=O)c2cc(Br)cc3c2N(C(C)=O)C(C)C3)c1 (centres undefined) | 40 | 0 | 0 | 0 | 0 | 0
Cc1cccc(N2C(=O)C(Cl)=C(Nc3c(C)n(C)n(-c4ccccc4)c3=O)C2=O)c1C | 0 | 0 | 0 | 0 | 0 | 0
NC1=NC2(CCN(Cc3ccccc3)CC2)n2c(nc3ccccc32)N1 | 43 | 0 | 0 | 0 | 0 | 0
O=C(NC(=S)Nc1ccc2oc(=O)ccc2c1)c1cccc(F)c1 | 0 | 0 | 0 | 0 | 0 | 0
CN1C(C(=O)NCCc2cccs2)CC2Cn3c(nc4cc(Cl)c(Cl)cc43)C21 (centres undefined) | 48 | 0 | 0 | 0 | 0 | 0
Cc1ccc([C@H]2C(C(=O)O)=CC[C@@H](c3ccc(C(C)C)cc3)N2S(=O)(=O)c2ccc(C)cc2)cc1 | - | 0 | - | - | - | 0
Cc1cc(NC(=O)CCN2CCCCC2)ccc1Br | 0 | 0 | 0 | 0 | 0 | 0
C[C@@H](CN=[N+]=[N-])CN1CC[C@H](O)CCC1=O | 0 | 0 | 0 | 0 | 0 | 0
Cc1ccc(NC(=S)N(CCN(C)C)C(C)c2cccnc2)c(C)c1 (centres undefined) | 0 | 0 | 0 | 32.3 | 0 | 0
CN1C(=O)/C(=C/c2ccccc2OCc2ccccc2)NC1=S | 0 | 0 | 0 | 0 | 0 | 0
O=C(CCCC(=O)N/N=C/c1ccccc1C(=O)O)N/N=C/c1ccccc1C(=O)O | 0 | 0 | 0 | 0 | 0 | 0
NNc1nc(-c2ccccc2Cl)nc2sc3c(c12)CCCC3 | 0 | ? | 0 | 0 | 53 | 0
COc1cc(S(=O)(=O)NC2CCSc3ccccc32)ccc1NC(C)=O (centres undefined) | 0 | 0 | 0 | 33.5 | 0 | 0
CC1=C(CC(=O)c2ccc(Cl)cc2)C(=O)c2ccccc2C1=O | - | 0 | - | - | 55 | 0
CCOc1ccc(NC(=O)C(c2ccccn2)N(C(=O)CCl)c2ccc(OC)cc2)cc1 (centres undefined) | 0 | 0 | 0 | 0 | 0 | 0
COc1ccc(/C(N)=N/OC(=O)/C=C/c2ccccc2)cc1 | 0 | 0 | 0 | 0 | 0 | 0
Cc1ccc(NC(=O)Cc2nnc(SCC(=O)NC3CCCC3)n2C)cc1 | 0 | 0 | 0 | 0 | 0 | 0
CCn1c(NCc2ccccn2)nc2c1c(=O)n(C)c(=O)n2C | 0 | 0 | 0 | 63 | 0 | 0
Cc1ccc(S(=O)(=O)N2CCCCC2)cc1NC(=O)c1ccccc1Cl | - | 0 | - | - | 0 | 0
Cc1ccc(NS(=O)(=O)c2ccc(C(=O)NC3CCN(Cc4ccccc4)CC3)cc2)cc1 | - | 0 | - | - | 0 | 0
COc1ccc(-c2cc(-c3ccccc3)nc(SCC(=O)CC(=O)OC(C)C)c2C#N)cc1 | - | - | 0 | 0 | - | -
O=c1[nH]c(C2CCN(S(=O)(=O)c3ccccc3C(F)(F)F)CC2)nc2c1nnn2Cc1cccc(F)c1 | 43 | 0 | 0 | 0 | 0 | 0
C/C(=N\NC(=O)c1c[nH]c2ccccc12)c1ccc(C)s1 | 0 | 0 | 0 | 0 | 0 | ?
Cc1ccccc1CSCCNC(=O)CN(c1ccccc1)S(=O)(=O)N(C)C | - | - | 0 | 0 | - | -
SMILES | D2 antagonist | D2 ag-1 | D2 ag-2 | D2 PAM-1 | D2 PAM-2 | B2AR arrestin
CCc1c(C(=O)N/N=C/c2cn[nH]c2-c2ccc(F)cc2)csc1C | 71 | 0 | 0 | 0 | 0 | 0
CCSc1nnc(NC(=O)c2csc3c2CCC(C)C3)s1 (centres undefined) | - | 0 | - | - | 0 | 0
COc1cc(OC)cc(C(=O)OCC(=O)N2CCCC2)c1 | 0 | 0 | 0 | 0 | 0 | 0
Clc1cccc2c1Sc1ccccc1CC2N1CCNCC1 (centres undefined) | 66 | 0 | 0 | 0 | 0 | 0
CC(CCc1ccccc1)N1CCN(Cc2ccccc2)CC1 (centres undefined) | 60.7 | 0 | 0 | 0 | 0 | 0
CC(=O)N1c2ccccc2C(=O)C1N1CCN(c2ccccc2F)CC1 (centres undefined) | - | - | - | 0 | - | -
CCN(CC)c1ccc(/C=C2\C(=O)c3ccc(C(=O)O)cc3C2=O)cc1 | 54 | 0 | 110 | 0 | 0 | 0
Cn1c(=O)c2c(nc(-n3ccnc3)n2Cc2ccc([N+](=O)[O-])cc2)n(C)c1=O | 31 | 0 | 0 | 0 | 0 | 0
CCC(=O)Nc1cccc(C(=O)OCC(=O)c2ccccc2Cl)c1 | 0 | 0 | 0 | 0 | 0 | 0
Cc1ccc(-c2c[n+](Cc3ccc(Cl)c(Cl)c3)c3n2CCC3)cc1 | 30 | 0 | 0 | 0 | 0 | 0
CC(C)N1CC(COc2ccc(Br)cc2)OC1=O (centres undefined) | 41 | 0 | 0 | 0 | 0 | 0
CCN(CC)CCCn1c2c(c(SCC(=O)Nc3ccc(C)c(F)c3)nc1=O)CCC2 | 0 | 0 | 0 | 0 | 0 | 0
O=C(Nc1ccc(N2CCCCC2)cc1)c1cccnc1 | 33.9 | 0 | 0 | 0 | 0 | 0
COc1cccc(N(CC(=O)NC2CCCCC2)C(=O)c2snc(C(N)=O)c2N)c1 | 0 | 0 | 0 | - | 0 | 0
COc1ccc(CNC(=O)COC(=O)c2n[nH]c3ccccc23)cc1OC | 30.3 | 0 | 0 | 0 | 0 | 0
COc1ccc(C(=O)N/C(=C\c2ccc([N+](=O)[O-])cc2)C(=O)NC(CCSC)C(=O)O)cc1 (centres undefined) | 35 | 0 | 0 | 0 | 0 | 0
CC(=O)N1CCN(c2c(F)c(F)c(C(F)(F)F)c(F)c2F)CC1 | - | 0 | - | - | 0 | 0
Cc1cccc(NC(=O)CSc2nncn2C)c1 | - | - | 0 | 0 | - | -
CCS(=O)(=O)N1Cc2ccccc2CC1C(=O)Nc1cccc(OC)c1 (centres undefined) | 34 | 0 | 0 | 0 | 0 | 0
CCCCOc1ccc(C(=O)N(C)CC(=O)Nc2ccc(C)cc2)cc1 | 55 | 0 | 0 | 0 | 0 | 0
Cc1ccc(C(=O)c2c(C)oc3c2C(=O)C(=O)c2ccccc2-3)cc1 | 0 | ? | 0 | 0 | 74 | 0
S=C(Nc1cccc(Cl)c1)N1CCN(c2ccccn2)CC1 | 0 | 0 | 0 | 0 | 0 | 0
CCOC(=O)c1c(NC(=O)Nc2cccc(Cl)c2)sc(C)c1C | 0 | 0 | 0 | 0 | 0 | 0
Cc1ccc2[nH]c(C)c(/C=N/Nc3nc4ccccc4s3)c2c1 | 0 | 0 | 0 | 0 | 58 | 0
Cc1[nH]c(=O)c(C#N)c(C)c1Br | - | 0 | - | 41 | 0 | 0
O=C(O)c1nn(CCOc2c(Cl)cccc2Cl)c(=O)c2ccccc12 | 0 | 0 | 0 | 45 | 0 | 0
C=CCn1c(SCn2nnc3ccccc3c2=O)nnc1-c1ccc(Br)cc1 | 0 | 0 | 0 | 36 | 0 | 0

High-throughput results as filed in PubChem.
